Drawing on PubChem BioAssay (EPA / NIEHS), this text covers outcome for 40 molecules.

Results filed as inconclusive are left out. Active and inactive are the calls of the source. The calls were made as follows: active = hit-call score of the fitted dose curve at least 0.9, where 1 is the maximum; inconclusive = response in the unintended direction; inactive = score below 0.9.

A short description of this assay: ATG_M_32_TRANS: Attagene TRANS-FACTORIAL HepG2 Assay for M32 Transcription Factor (Internal Marker) (AID 2282984). Conditions: HepG2 Attagene TRANS M32 internal marker reporter. Here is the method: ATG_TRANS is a cell-based, multiplexed-readout assay that uses HepG2, a human liver cell line, with measurements taken at 24 hours after chemical dosing in a 24-well plate.ATG_M_32_TRANS is one of 30 assay component(s) measured or calculated from the ATG_TRANS assay. It is designed to make measurements of mRNA induction, a form of inducible reporter, as detected with fluorescence intensity signals by Reverse transcription polymerase chain reaction (RT-PCR) and Capillary electrophoresis technology.Data from the assay component ATG_M_32_TRANS was analyzed into 1 assay endpoint. This assay endpoint, ATG_M_32_TRANS, was analyzed in the positive analysis fitting direction relative to DMSO as the negative control and baseline of activity. Using a type of inducible reporter, measures of mRNA for gain-of-signal activity can be used to understand the background control at the transcription factor-level as they relate to the gene . Furthermore, this assay endpoint can be referred to as a secondary readout, because this assay has produced multiple assay endpoints where this one serves a background control function. To generalize the intended target to other relatable targets, this assay endpoint is annotated to the background measurement intended target family, where the subfamily is internal marker.
Human liver HepG2 cells are transiently transfected with multiple reporter transcription units (MRTUs) in 6-well plates using FuGene 6 reagent (Roche; 3 ml FuGene/1 mg DNA). The MRTU constructs are regulated by a cis-regulating element (promoter). […] A major difference between the CIS and TRANS system is that in CIS activities of endogenous TFs are measured, whereas the TRANS assay evaluates changes in activities of exogenous, chimeric NR-Gal4 proteins. […] At the end of 24 hour incubation, total RNA was isolated using TriZol reagent (Invitrogen). The isolated RNA is then reverse-transcribed using oligo(dT) primer and Mo-MLV reverse transcriptase (Invitrogen) with DNAse I (Ambion) treatment for 30 min. The one-tenth of the produced cDNA was amplified by PCR using Taq DNA polymerase (Invitrogen) and two reporter sequence-specific primers. The PCR products were fluorescently labeled by primer extension with 6-arboxyfluorescein (6-FAM) 5'-labeled reporter sequence-specific primer (2 min at 95 C, 20 s at 68 C and 10 min at 72 C) and these products were digested with 5U of HpaI (New England Biolabs) for 2h at 37 C. The fragments were purified using Qiaquick PCR columns (Qiagen), analyzed on an ABI 3130xL genetic analyzer (Applied Biosystems) with peak positions identified by using a set of X-rhodamine (ROX)-labeled MapMarker1000 molecular weight standards (BioVentures). The raw capillary electrophoresis data was processed using Attagraph software (Attagene).
On to `CCc1cccc(C)c1N(C(=O)C(=O)O)C(C)COC` (stereo not given), for which the outcome was inactive. Consider `CCOC(C=C(C)CCC=C(C)C)OCC`, for which the molecule was classed as inactive. The result for `CCCCOC(=O)C(C)O` (stereo not given) reads “inactive”; that for `CCCCCCCCCCCCCCCCC`, “inactive”. As for `CCN(CC)c1ccc(C=O)c(O)c1`, the call was inactive.

For the molecule `OCC1CCCO1` (stereo not given), the outcome was inactive. On to `O=S(=O)(O)c1ccc(Cl)cc1`, for which the call was inactive. For `O=C1C=CC(=O)N1c1ccccc1`, the outcome was inactive.

`CCCCCC/C=C/CCCCCCCC(=O)O`: the result was inactive. On to `CCC(=O)OC(C)c1ccccc1` (stereo not given), for which the molecule was classed as inactive.

Consider `CC(O)C#CC(C)O` (stereo not given), for which the call was inactive. With `OCCCCC(F)(F)C(F)(F)C(F)(F)C(F)(F)F`, the result was inactive. Consider `FC(F)(F)C(F)(F)C(F)(F)CC1CO1` (stereo not given), for which the call was inactive. Consider `NCC(F)(F)C(F)(F)C(F)(F)C(F)(F)C(F)(F)C(F)(F)C(F)(F)C(F)(F)F`, for which the result was inactive. For `CCCCCCCC/C=C\CCCCCCCC(=O)OCC(O)CO` (stereo not given), the result was inactive.

Consider `CCCCCCCCCCCC(=O)Cl`, for which the outcome was inactive.

`CCN(CC)c1ccc2c(c1)Oc1cc(N(CC)CC)ccc1C21OC(=O)c2ccccc21`: the molecule was called inactive.

For the molecule `OCCCC(F)(F)C(F)(F)C(F)(F)C(F)(F)C(F)(F)C(F)(F)C(F)(F)C(F)(F)F`, the outcome was inactive.

`CCCCCCCCn1sc(Cl)c(Cl)c1=O`: the call was inactive. On to `C=C(C)C(=O)OCC(F)(F)C(F)(F)C(F)(F)C(F)F`, for which the molecule was called inactive. Regarding `C=CC(=O)OCCC(F)(F)C(F)(F)C(F)(F)C(F)(F)F`, the molecule was called inactive. For the molecule `NC(=O)C(F)(F)C(F)(F)C(F)(F)C(F)F`, the call was inactive. The result for `OCCCCl` reads “inactive”; that for `O=C(O)CCC(F)(F)C(F)(F)C(F)(F)F`, “inactive”; that for `CCC(C)CO` (stereo not given), “inactive”. On to `O=S(=O)(O)CCC(F)(F)C(F)(F)C(F)(F)C(F)(F)C(F)(F)C(F)(F)C(F)(F)C(F)(F)F`, for which the molecule was called inactive. Consider `Cc1cccc(C)n1`, for which the molecule was classed as inactive. In the case of `Nc1c(Br)cc([N+](=O)[O-])cc1Br`, the call was inactive. The result for `Nc1cc([N+](=O)[O-])cc(Cl)c1O` reads “inactive”.

Regarding `CC1=CCC(=O)O1`, the molecule was classed as inactive. For the molecule `Cc1cc(C)c(O)c(C(C)(C)C)c1`, the call was inactive. On to `C=CC(=O)OCC(F)(F)C(F)(F)C(F)(F)C(F)(F)C(F)(F)C(F)(F)C(F)(F)C(F)F`, for which the result was inactive. `O=C1c2c(O)ccc(Nc3ccc(CCO)cc3)c2C(=O)c2c([N+](=O)[O-])ccc(O)c21`: the result was inactive.

For the molecule `CCC/C=C/CO`, the outcome was inactive. Turning to `Oc1ccc2c(c1)CCC2`, the molecule was called inactive. As for `CN1CN(C)CN(C)C1`, the entry is “inactive”; as for `COCCOCCC[Si](C)(O[Si](C)(C)C)O[Si](C)(C)C`, “inactive”; as for `O=S(=O)(OCC(F)(F)F)C(F)(F)C(F)(F)C(F)(F)C(F)(F)F`, “inactive”. On to `CN(N=O)C(=O)N[C@@H]1[C@@H](O)[C@H](O)[C@@H](CO)O[C@@H]1O`, for which the call was inactive. `C=CCOC(=O)CC(C)C`: the molecule was classed as inactive.
